From PubChem BioAssay (EPA / NIEHS)
Calls of active or inactive are those of the source. How the source made its calls: active means hit-call score of the fitted dose curve at least 0.9, where 1 is the maximum; inactive means score below 0.9.

What was measured:
Conditions in all cases: mRNA level, 48 h; actives raise or lower the signal
CYP2C9 (gene 1559) = experiment: LTEA_HepaRG_CYP2C9: Life Technologies and Expression Analysis (LTEA) Assay for CYP2C9 using HepaRG (AID 2283484)
In short: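 Eight-point concentration-response (highest 100 uM, half-log dilutions) in HepaRG cells for 48 h; CYP2C9 expression by qRT-PCR normalized to ACTB, GAPDH, POLR2A. Bidirectional fit, DMSO baseline.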

CYP2E1 (gene 1571) = experiment: LTEA_HepaRG_CYP2E1: Life Technologies and Expression Analysis (LTEA) Assay for CYP2E1 using HepaRG (AID 2283485)
In short: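 Readout is qRT-PCR of CYP2E1 mRNA, normalized to three housekeeping genes and fitted bidirectionally against 0.5% DMSO. HepaRG cells were dosed 48 h at eight concentrations, highest 100 uM with half-log dilutions.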

CYP4A11 (gene 1579) = experiment: LTEA_HepaRG_CYP4A11: Life Technologies and Expression Analysis (LTEA) Assay for CYP4A11 using HepaRG (AID 2283486)
In short: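 Readout is CYP4A11 transcript level by qRT-PCR, normalized to three housekeeping genes and fitted bidirectionally against 0.5% DMSO. Human HepaRG cells were treated 48 h, in duplicate, with an 8-point half-log series topping at 100 uM.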

[1] = read-out: Cytochrome P450 3A4 (Homo sapiens) (UniProt P08684); experiment: LTEA_HepaRG_CYP3A4: Life Technologies and Expression Analysis (LTEA) Assay for CYP3A4 using HepaRG (AID 2283487)
In short: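 Differentiated HepaRG cells, plated 48 h, then dosed 48 h in serum-free induction medium with 0.5% DMSO, 8 half-log concentrations up to 100 uM, duplicate. CYP3A4 mRNA by qRT-PCR, normalized to ACTB/GAPDH/POLR2A; bidirectional fit versus DMSO.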

[2] = read-out: Pro-epidermal growth factor (Homo sapiens) (UniProt P01133); experiment: LTEA_HepaRG_EGF: Life Technologies and Expression Analysis (LTEA) Assay for Epidermal growth factor (EGF) using HepaRG (AID 2283489)
In short: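 EGF transcript measured by Fluidigm TaqMan qRT-PCR with three housekeeping genes for normalization, 48 h after dosing HepaRG cultures in duplicate (top 100 uM, half-log steps, 0.5% DMSO vehicle). Gain or loss relative to DMSO fitted.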

[3] = read-out: Early growth response protein 1 (EGR1) transcription factor, EGR1 (gene 1958); experiment: LTEA_HepaRG_EGR1: Life Technologies and Expression Analysis (LTEA) Assay for Early growth response protein 1 (EGR1) transcription factor using HepaRG (AID 2283490)
In short: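 EGR1 expression change in human HepaRG after 48 h chemical exposure, assessed by housekeeping-normalized qRT-PCR; concentration-response up to 100 uM, fitted in both directions against DMSO controls.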

[4] = read-out: Ezrin (EZR), EZR (gene 7430); experiment: LTEA_HepaRG_EZR: Life Technologies and Expression Analysis (LTEA) Assay for Ezrin (EZR) using HepaRG (AID 2283491)
In short: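 EZR transcript levels came from Fluidigm qRT-PCR and were normalized to three housekeeping genes after 48 h chemical exposure of HepaRG cells. Dosing used an 8-point half-log series with a 100 uM top concentration in 0.5% DMSO, tested in duplicate; both directions were fitted versus vehicle.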

[5] = read-out: Cytochrome P450 3A7 (Homo sapiens) (UniProt P24462); experiment: LTEA_HepaRG_CYP3A7: Life Technologies and Expression Analysis (LTEA) Assay for CYP3A7 using HepaRG (AID 2283492)
In short: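 CYP3A7 transcript measured by qRT-PCR (ACTB, GAPDH, POLR2A normalization) after 48 h chemical exposure of HepaRG cells in duplicate. Eight half-log concentrations, maximum 100 uM, 0.5% DMSO vehicle; bidirectional curve fitting against DMSO baseline.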

CYP3A5 (gene 1577) = experiment: LTEA_HepaRG_CYP3A5: Life Technologies and Expression Analysis (LTEA) Assay for CYP3A5 using HepaRG (AID 2283493)
In short: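 Human HepaRG hepatic cells receive 48 h chemical treatment at eight concentrations (half-log steps from 100 uM) in 0.5% DMSO. Expression of CYP3A5 is quantified by Fluidigm qRT-PCR and normalized to three reference genes.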

[6] = read-out: Fatty Acid-Binding Protein 1 (FABP1), FABP1 (gene 2168); experiment: LTEA_HepaRG_FABP1: Life Technologies and Expression Analysis (LTEA) Assay for Fatty Acid-Binding Protein 1 (FABP1) using HepaRG (AID 2283494)
In short: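 Values reflect bidirectional concentration-response fitting of FABP1 mRNA change against 0.5% DMSO controls. Human HepaRG cultures received eight half-log doses (top 100 uM) for 48 h; expression quantified by TaqMan qRT-PCR with housekeeping-gene normalization.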

[7] = read-out: Cytochrome P450 4A22 (Homo sapiens) (UniProt Q5TCH4); experiment: LTEA_HepaRG_CYP4A22: Life Technologies and Expression Analysis (LTEA) Assay for Cytochrome P450 4A22 (CYP4A22) using HepaRG (AID 2283495)
In short: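 Gene expression measured by qRT-PCR against three housekeeping genes (ACTB, GAPDH, POLR2A), with gain or loss fitted relative to 0.5% DMSO vehicle. HepaRG cultures received 48 h chemical treatment, top concentration 100 uM, half-log steps, duplicate wells.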

[8] = read-out: Cytochrome P450 7A1 (Homo sapiens) (UniProt P22680); experiment: LTEA_HepaRG_CYP7A1: Life Technologies and Expression Analysis (LTEA) Assay for Cytochrome P450 7A1 (CYP7A1) using HepaRG (AID 2283496)
In short: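 HepaRG, 48 h exposure, 8-pt half-log series from 100 uM, 0.5% DMSO vehicle, duplicates. Readout: TaqMan qRT-PCR mRNA vs three housekeeping genes; bidirectional curve fit against DMSO baseline.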

[9] = read-out: Glutathione S-Transferase (GSTA2), GSTA2 (gene 2939); experiment: LTEA_HepaRG_GSTA2: Life Technologies and Expression Analysis (LTEA) Assay for Glutathione S-Transferase (GSTA2) using HepaRG (AID 2283497)
In short: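 Oxidative-stress marker GSTA2 is quantified by TaqMan qRT-PCR in HepaRG cultures treated 48 h across an eight-point range to 100 uM. Expression is normalized to endogenous controls and compared with 0.5% DMSO vehicle.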

[10] = read-out: Glutamate-cysteine ligase catalytic (GCLC), GCLC (gene 2729); experiment: LTEA_HepaRG_GCLC: Life Technologies and Expression Analysis (LTEA) Assay for Glutamate-cysteine ligase catalytic (GCLC) using HepaRG (AID 2283498)
In short: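 Oxidative-stress marker GCLC is measured as mRNA change in human HepaRG liver cells after 48 h chemical treatment in 0.5% DMSO, eight concentrations from 100 uM. Activity is fitted bidirectionally against vehicle.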

[11] = read-out: growth arrest and DNA damage 45 (GADD45G), GADD45G (gene 10912); experiment: LTEA_HepaRG_GADD45G: Life Technologies and Expression Analysis (LTEA) Assay for growth arrest and DNA damage 45 (GADD45G) using HepaRG (AID 2283499)
In short: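 GADD45G transcript level by qRT-PCR (housekeeping-normalized: ACTB, GAPDH, POLR2A) after 48 h chemical treatment of a single HepaRG lot in serum-free induction medium; eight-point half-log series up to 100 uM in 0.5% DMSO, duplicates, up- or down-regulation scored.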

[12] = read-out: Glutamate-cysteine ligase regulatory (GCLM), GCLM (gene 2730); experiment: LTEA_HepaRG_GCLM: Life Technologies and Expression Analysis (LTEA) Assay for Glutamate-cysteine ligase regulatory (GCLM) using HepaRG (AID 2283500)
In short: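 Endpoint is GCLM transcript level by qRT-PCR, normalized to three housekeeping genes, after 48 h chemical exposure of human HepaRG cells (0.5% DMSO vehicle, top 100 uM, half-log dilutions). Fitting was bidirectional relative to DMSO.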

[13] = read-out: Glutathione S-transferase M3 (GSTM3), GSTM3 (gene 2947); experiment: LTEA_HepaRG_GSTM3: Life Technologies and Expression Analysis (LTEA) Assay for Glutathione S-transferase M3 (GSTM3) using HepaRG (AID 2283501)
In short: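 GSTM3 transcript levels came from Fluidigm TaqMan qRT-PCR normalized to three housekeeping genes, fitted in both directions against DMSO. HepaRG cultures received chemicals for 48 h in serum-free induction medium (0.5% DMSO), 8 half-log concentrations up to 100 uM, duplicate.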

[14] = read-out: Heat shock 70 kDa protein 1 (HSPA1A), gene 3303; experiment: LTEA_HepaRG_HSPA1A: Life Technologies and Expression Analysis (LTEA) Assay for Heat shock 70 kDa protein 1 (HSPA1A) using HepaRG (AID 2283502)
In short: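 Cells were plated and cultured for 48 h, then switched to serum-free induction medium. Chemicals were added at eight half-log concentrations up to 100 uM for 48 h. RNA was then isolated and HSPA1A measured by qRT-PCR with bidirectional curve fitting against DMSO.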

[15] = read-out: Hypoxia-inducible factor 1-alpha (Homo sapiens) (UniProt Q16665); experiment: LTEA_HepaRG_HIF1A: Life Technologies and Expression Analysis (LTEA) Assay for Hypoxia-inducible factor 1 (HIF1A) Trancription factor using HepaRG (AID 2283503)
In short: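 HIF1A transcript level read by qRT-PCR (ACTB, GAPDH, POLR2A normalization) after 48 h chemical exposure of HepaRG cultures. Eight half-log concentrations, top 100 uM, 0.5% DMSO vehicle, duplicates; bidirectional curve fit against DMSO baseline.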

[16] = read-out: DNA damage-inducible transcript 3 (DDIT3), DDIT3 (gene 1649); experiment: LTEA_HepaRG_DDIT3: Life Technologies and Expression Analysis (LTEA) Assay for DNA damage-inducible transcript 3 (DDIT3) using HepaRG (AID 2283488)
In short: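 Cells are human HepaRG liver cells treated for 48 h with eight half-log concentrations up to 100 uM in 0.5% DMSO. Transcript levels come from qRT-PCR normalized to three housekeeping genes, with activity fitted in both directions relative to vehicle.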

Measured: AC50

Chain of Cytochrome P450 3A4 (Homo sapiens) (P08684 whole entry, looked up): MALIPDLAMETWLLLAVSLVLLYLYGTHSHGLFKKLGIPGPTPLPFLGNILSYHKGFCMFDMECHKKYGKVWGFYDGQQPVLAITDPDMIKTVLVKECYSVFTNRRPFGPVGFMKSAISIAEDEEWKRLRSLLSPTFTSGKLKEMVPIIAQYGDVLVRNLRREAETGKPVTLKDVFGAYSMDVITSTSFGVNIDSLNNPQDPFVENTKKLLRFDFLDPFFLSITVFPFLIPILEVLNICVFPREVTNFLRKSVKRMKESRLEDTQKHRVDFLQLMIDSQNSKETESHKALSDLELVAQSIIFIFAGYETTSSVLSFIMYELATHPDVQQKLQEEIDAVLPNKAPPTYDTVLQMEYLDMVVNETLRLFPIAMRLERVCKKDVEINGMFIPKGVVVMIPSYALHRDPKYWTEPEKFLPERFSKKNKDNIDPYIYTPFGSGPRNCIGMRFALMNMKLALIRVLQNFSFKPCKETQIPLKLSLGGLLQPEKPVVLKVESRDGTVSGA
Chain of Hypoxia-inducible factor 1-alpha (Homo sapiens) (Q16665 whole entry, looked up): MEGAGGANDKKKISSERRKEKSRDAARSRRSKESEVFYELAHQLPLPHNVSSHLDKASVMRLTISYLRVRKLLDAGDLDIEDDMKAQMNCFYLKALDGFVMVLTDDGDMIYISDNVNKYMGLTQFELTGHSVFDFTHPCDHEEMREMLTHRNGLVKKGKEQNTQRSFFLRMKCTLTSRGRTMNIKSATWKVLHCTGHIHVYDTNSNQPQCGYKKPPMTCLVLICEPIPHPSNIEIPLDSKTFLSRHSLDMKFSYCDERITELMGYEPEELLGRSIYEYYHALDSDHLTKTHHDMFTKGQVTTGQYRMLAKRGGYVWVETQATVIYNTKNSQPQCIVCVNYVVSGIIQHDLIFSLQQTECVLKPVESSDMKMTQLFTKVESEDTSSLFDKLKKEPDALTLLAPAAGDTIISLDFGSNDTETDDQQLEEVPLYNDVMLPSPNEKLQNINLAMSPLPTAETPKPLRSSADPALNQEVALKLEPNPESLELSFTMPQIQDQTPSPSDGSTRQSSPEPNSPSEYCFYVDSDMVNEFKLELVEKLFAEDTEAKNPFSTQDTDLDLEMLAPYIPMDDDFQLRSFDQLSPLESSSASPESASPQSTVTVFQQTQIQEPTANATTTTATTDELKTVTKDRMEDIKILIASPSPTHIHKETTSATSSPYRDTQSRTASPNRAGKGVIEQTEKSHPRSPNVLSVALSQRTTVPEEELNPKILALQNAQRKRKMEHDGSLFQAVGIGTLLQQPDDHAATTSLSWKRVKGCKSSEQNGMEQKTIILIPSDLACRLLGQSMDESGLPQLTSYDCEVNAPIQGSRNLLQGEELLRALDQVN
Chain of Cytochrome P450 3A7 (Homo sapiens) (P24462 whole entry, looked up): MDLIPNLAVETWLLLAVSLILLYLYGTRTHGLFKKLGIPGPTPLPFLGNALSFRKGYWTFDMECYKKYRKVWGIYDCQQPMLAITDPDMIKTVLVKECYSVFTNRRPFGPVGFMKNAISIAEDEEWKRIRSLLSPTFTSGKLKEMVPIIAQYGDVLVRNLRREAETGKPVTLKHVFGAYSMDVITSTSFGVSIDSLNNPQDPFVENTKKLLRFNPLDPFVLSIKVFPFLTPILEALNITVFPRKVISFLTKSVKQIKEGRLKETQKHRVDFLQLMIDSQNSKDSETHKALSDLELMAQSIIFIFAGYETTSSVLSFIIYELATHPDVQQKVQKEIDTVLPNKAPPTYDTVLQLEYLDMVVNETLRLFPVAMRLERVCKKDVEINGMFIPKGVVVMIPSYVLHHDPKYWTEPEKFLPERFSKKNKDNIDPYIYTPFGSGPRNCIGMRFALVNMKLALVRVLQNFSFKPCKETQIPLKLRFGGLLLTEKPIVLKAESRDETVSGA

O=C(Oc1ccccc1)c1cccc(C(=O)Oc2ccccc2)c1
inactive: CYP2C9 (gene 1559) | CYP2E1 (gene 1571) | CYP4A11 (gene 1579) | [1] | [2] | [3] | [4] | [5] | CYP3A5 (gene 1577) | [6] | [7] | [8] | [9] | [10] | [11] | [12] | [13] | [14] | [15]

Cc1cc(SC2=C(O)C[C@@](CCc3ccc(N)cc3)(C(C)C)OC2=O)c(C(C)(C)C)cc1CO
inactive: CYP2C9 (gene 1559) | [3] | [4] | CYP3A5 (gene 1577) | [9] | [10] | [11] | [12] | [13] | [14] | [15]
active: CYP2E1 (gene 1571) 7.16 µM | CYP4A11 (gene 1579) 2.25 µM | [1] 0.344 µM | [2] 6.35 µM | [5] 0.151 µM | [6] 3.12 µM | [7] 1.67 µM

C/C=C/c1ccc(OC)cc1
inactive: CYP2C9 (gene 1559) | CYP2E1 (gene 1571) | CYP4A11 (gene 1579) | [1] | [2] | [3] | [4] | [5] | CYP3A5 (gene 1577) | [6] | [7] | [8] | [9] | [10] | [11] | [12] | [13] | [14] | [15]

Oc1ccc(O)cc1
inactive: CYP2C9 (gene 1559) | CYP2E1 (gene 1571) | CYP4A11 (gene 1579) | [1] | [2] | [3] | [4] | [5] | CYP3A5 (gene 1577) | [6] | [7] | [8] | [9] | [10] | [11] | [12] | [13] | [14]

CO[C@@H]1COCC[C@@H]1N[C@@H]1CC[C@@](C(=O)N2CCc3ncc(C(F)(F)F)cc3C2)(C(C)C)C1
inactive: CYP2C9 (gene 1559) | CYP2E1 (gene 1571) | CYP4A11 (gene 1579) | [1] | [2] | [3] | [4] | [5] | CYP3A5 (gene 1577) | [6] | [7] | [9] | [10] | [11] | [12] | [13] | [14] | [15]

Cc1cc(Cc2ccc(N)c(C)c2)ccc1N
inactive: CYP2C9 (gene 1559) | CYP4A11 (gene 1579) | [16] | [3] | [4] | CYP3A5 (gene 1577) | [6] | [7] | [9] | [10] | [11] | [12] | [13] | [14] | [15]
active: CYP2E1 (gene 1571) 24.6 µM | [1] 4.94 µM | [2] 50 µM

S=c1[nH]c2ccccc2s1
inactive: CYP2C9 (gene 1559) | CYP2E1 (gene 1571) | CYP4A11 (gene 1579) | [1] | [16] | [2] | [3] | [4] | CYP3A5 (gene 1577) | [6] | [7] | [9] | [10] | [11] | [12] | [13] | [14] | [15]

O=C(O)CN(CC(=O)O)CC(=O)O
inactive: CYP2C9 (gene 1559) | CYP2E1 (gene 1571) | CYP4A11 (gene 1579) | [1] | [2] | [3] | [4] | [5] | CYP3A5 (gene 1577) | [6] | [7] | [8] | [9] | [10] | [11] | [12] | [13] | [14] | [15]
